15 compounds from PubChem BioAssay (NCI) can be followed below.

Compounds without any hit were thinned out: in the full panel of roughly 83,000, 20% have a hit.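 A percent growth of 40 corresponds to 60% growth inhibition; 0 means no net growth; -100 means all cells died. Active threshold: below 10.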 Values without a mark were called inactive. Calls of active or inactive are those of the source.

Among the test systems are SK-MEL-2 melanoma; EKVX NSCLC; SN12C renal; UO-31 renal; TK-10 renal; ACHN renal; CAKI-1 renal; A498 renal; CCRF-CEM leukemia; MOLT-4 leukemia.
What all share (test): NCI-60 one-dose screen, 48 h (100 = growth as untreated, 0 = no growth, -100 = all killed)
Holding throughout (conditions): 10 µM unless noted

Turning to `c1csc(-c2ccc(CNc3c4ccccc4nc4ccccc34)cc2)c1`, the growth is 80.8% in the assay with SK-MEL-2 melanoma; 59% in the assay with EKVX NSCLC; 63.2% with SN12C renal; 27.9% with UO-31 renal; 65.1% in the assay on TK-10 renal; 58.6% in the assay on ACHN renal. Also, the growth in the assay on CAKI-1 renal is 35.5%; in the assay with A498 renal, -2.45% (active); in the assay with CCRF-CEM leukemia, 2.57% (active); in the assay with MOLT-4 leukemia it was 1.96% (active).
As to `CCC(C)(C)C(=O)O[C@H]1C[C@@H](C)C=C2C=C[C@H](C)[C@H](CC[C@@H]3CC(SCCN)CC(=O)O3)[C@H]21` (stereo not given in full), the growth is 91.1% in the assay with SK-MEL-2 melanoma; 105% with EKVX NSCLC; 77% in the assay with SN12C renal; 68.6% with UO-31 renal; 92.1% in the assay with TK-10 renal; 95.8% with ACHN renal. The growth with CAKI-1 renal is 83.9%; in the assay on A498 renal, 90.3%; with CCRF-CEM leukemia, 12.1%; in the assay with MOLT-4 leukemia, 77.7%.
For the compound `COc1ccc(-c2ccc(-c3ccc(C(=N)N)cc3)s2)cc1Cl`, the growth is 101% with SK-MEL-2 melanoma; 68.3% in the assay on EKVX NSCLC; -69.1% (active) with SN12C renal; -47.6% (active) in the assay on UO-31 renal; 111% with TK-10 renal; -98.7% (active) in the assay on ACHN renal. Besides, the growth in the assay on CAKI-1 renal is -88.2% (active); in the assay with A498 renal, 90.3%; in the assay on CCRF-CEM leukemia it was -41.3% (active); with MOLT-4 leukemia it was -50.1% (active).
In the case of `CCN1C(=O)N(CC)C2C1NN=c1s/c(=C\c3ccccc3F)c(=O)n12` (stereo not given), the growth is 37.2% with SK-MEL-2 melanoma; 53% with EKVX NSCLC; 23.9% in the assay with SN12C renal; 40.4% with UO-31 renal; 70.3% in the assay with TK-10 renal; 27.5% in the assay with ACHN renal. The growth in the assay on CAKI-1 renal was 17.4%; in the assay with A498 renal, 3.4% (active); in the assay with CCRF-CEM leukemia it was 8.85% (active); in the assay with MOLT-4 leukemia, 10.2%.
With `CCCc1c(OC(=O)c2ccccc2)nc2[nH]c(=O)sc2c1C`, the growth is 107% in the assay on SK-MEL-2 melanoma; 97.9% in the assay on EKVX NSCLC; 92% in the assay on SN12C renal; 82.3% in the assay on UO-31 renal; 96.1% with TK-10 renal; 107% in the assay on ACHN renal. Further, the growth in the assay on CAKI-1 renal was 95.6%; in the assay with A498 renal it was 108%; in the assay with CCRF-CEM leukemia, 103%; with MOLT-4 leukemia it was 104%.
In the case of `CC/C(=C(/c1ccc(Cl)cc1)c1ccc(OCCN2CCCCC2)cc1)c1ccc(OC)cc1`, the growth is 90.6% in the assay with SK-MEL-2 melanoma; 58.5% in the assay with EKVX NSCLC; 74.8% with SN12C renal; 66.2% with UO-31 renal; 80.7% in the assay on TK-10 renal; 81.2% with ACHN renal. Further, the growth is 72.3% in the assay on CAKI-1 renal, 118% in the assay on A498 renal, 28.8% in the assay with CCRF-CEM leukemia and 25.8% in the assay on MOLT-4 leukemia.
`Cc1ccc(NC(=O)Cn2cc(CN3CCN(c4ccnc5cc(Cl)ccc45)CC3)nn2)cc1`: the growth was 114% with SK-MEL-2 melanoma; 80.7% with EKVX NSCLC; 93.9% in the assay on SN12C renal; 62.7% in the assay with UO-31 renal; 95.4% in the assay with TK-10 renal; 81.1% in the assay on ACHN renal. Moreover, the growth in the assay with CAKI-1 renal was 73.1%; in the assay on A498 renal, 88%; with CCRF-CEM leukemia, -31.6% (active); in the assay on MOLT-4 leukemia, -15.7% (active).
Take `NS(=O)(=O)c1ccccc1NC(=O)Nc1nc2ccccc2s1`: the growth in the assay with SK-MEL-2 melanoma was 102%; in the assay on EKVX NSCLC, 85.6%; in the assay on SN12C renal, 98.3%; with UO-31 renal, 84.1%; in the assay on TK-10 renal, 153%; with ACHN renal, 99.4%. Further, the growth with CAKI-1 renal is 89.7%; in the assay with A498 renal, 97.6%; with CCRF-CEM leukemia it was 99.2%; with MOLT-4 leukemia it was 102%.
As for `CCOC(=O)c1csc(NC(=O)COc2ccc(/C=C3\Oc4ccccc4C3=O)cc2)n1`, the growth in the assay with SK-MEL-2 melanoma is 94.8%; with EKVX NSCLC, 74%; with SN12C renal, 91%; with UO-31 renal, -14% (active); in the assay on TK-10 renal, 119%; in the assay on ACHN renal, 108%. The growth in the assay on CAKI-1 renal was 91.2%; with A498 renal it was 119%; in the assay with CCRF-CEM leukemia, 23.5%; with MOLT-4 leukemia it was 42.2%.
Take `Cc1cccc(/C=C/c2c(C(=O)/C=C/c3ccccc3)c(C)nc3ccccc23)c1`: the growth was -60.8% (active) in the assay on SK-MEL-2 melanoma; 0.995% (active) with EKVX NSCLC; -44.3% (active) with SN12C renal; -94.2% (active) with UO-31 renal; -6.55% (active) with TK-10 renal; -23% (active) with ACHN renal. Besides, the growth is -36.2% (active) in the assay on CAKI-1 renal, -38.2% (active) in the assay with A498 renal, 6.17% (active) with CCRF-CEM leukemia and 5.83% (active) with MOLT-4 leukemia.
Take `CCCCCCCC[C@@H]1N[C@@H](C(=O)OC)Cc2c1[nH]c1ccccc21`: the growth is 109% with SK-MEL-2 melanoma; 92% in the assay on EKVX NSCLC; 97.4% in the assay on SN12C renal; 73.9% in the assay on UO-31 renal; 101% with TK-10 renal; 94.6% in the assay with ACHN renal. For the same compound, the growth is 78.8% in the assay with CAKI-1 renal, 88.7% in the assay on A498 renal, 92.3% with CCRF-CEM leukemia and 93% in the assay on MOLT-4 leukemia.
As for `O=C(/C=C/c1cccs1)Nc1ncc(Cc2ccccc2F)s1`, the growth with SK-MEL-2 melanoma is 46.5%; with EKVX NSCLC, 26.1%; with SN12C renal, 41.3%; in the assay with UO-31 renal, 36.2%; in the assay with TK-10 renal, 49.6%; with ACHN renal, 31.5%. The growth in the assay with CAKI-1 renal was 23%; with A498 renal it was 4.45% (active); with CCRF-CEM leukemia it was 14.4%; with MOLT-4 leukemia it was 26%.
For the compound `O=S(=O)(Nc1ccc(F)cc1F)c1ccc(-c2cnc(C3CC3)o2)cc1`, the growth in the assay with SK-MEL-2 melanoma is 36.7%; in the assay on EKVX NSCLC it was 41.1%; in the assay with SN12C renal, 42.9%; in the assay on UO-31 renal it was 40%; in the assay on TK-10 renal it was 67.2%; in the assay on ACHN renal it was 38.5%. Also, the growth in the assay on CAKI-1 renal is 25%; with A498 renal, -3.02% (active); in the assay with CCRF-CEM leukemia, 19.3%; with MOLT-4 leukemia, 28.3%.
Regarding `Cc1csc(Nc2nc(-c3ccccn3)nc(C(Cl)(Cl)Cl)n2)n1`, the growth was 95.8% in the assay on SK-MEL-2 melanoma; 95.1% with EKVX NSCLC; 97.9% in the assay with SN12C renal; 84.3% with UO-31 renal; 94.8% in the assay with TK-10 renal; 79.7% in the assay on ACHN renal. For the same compound, the growth in the assay on CAKI-1 renal is 82.2%; with A498 renal, 90.7%; in the assay with CCRF-CEM leukemia it was 59.2%; in the assay on MOLT-4 leukemia, 67.9%.
Regarding `CCC(C)N(CCNc1cc(OC)cc2cccnc12)CC(C)C` (stereo not given), the growth in the assay with SK-MEL-2 melanoma was 110%; with EKVX NSCLC, 95.5%; with SN12C renal, 101%; in the assay with UO-31 renal, 67.2%; in the assay with TK-10 renal, 101%; in the assay on ACHN renal, 85.6%. Further, the growth is 94.1% with CAKI-1 renal, 92.8% with A498 renal, 90.9% with CCRF-CEM leukemia and 87.4% in the assay on MOLT-4 leukemia.
